# Measured values taken from PMC12670160, “A drug-repurposing screen of FDA- and EMA-approved drugs identifies two NF-κB inhibitors active against eumycetoma” (Journal of Antimicrobial Chemotherapy, 2025).
# Counter-ions that a name gives are not always drawn. Screen size: about 5,300 compounds; about 130 (2.5%) showed an effect of 50% or more. The entries come from a sample that favours strong results as a whole. Square brackets hold non-standard residues; d marks the D form. Peptide text beside a SMILES is read from it. dTrp(2-Me) = Cc1[nH]c2ccccc2c1C[C@@H](N)C(=O)O
# Tested on: M. mycetomatis strain mm55
# Settings: primary screen, metabolic activity vs growth control; 96 h, 2 µM; inhibitor
row,Compound,% viability
1,"CCCCn1c(-c2ccccc2)nc(-c2ccccc2)c1CN(Cc1ccc2c(c1)OCO2)Cc1ccc2c(c1)OCO2 [ONC0002511, ndt9513727]",38.93%
2,"Cc1c(N)nc([C@H](CC(N)=O)NC[C@H](N)C(N)=O)nc1C(=O)N[C@H](C(=O)N[C@H](C)[C@@H](O)[C@H](C)C(=O)N[C@H](C(=O)NCCc1nc(-c2nc(C(=O)NCCC[S+](C)C)cs2)cs1)[C@@H](C)O)[C@@H](O[C@@H]1O[C@@H](CO)[C@@H](O)[C@H](O)[C@@H]1O[C@H]1O[C@H](CO)[C@@H](O)[C@H](OC(N)=O)[C@@H]1O)c1c[nH]cn1 [ONC0004316, bleomycin sulfate]",4.137%
3,"O=C(O)CCC(=O)O [ONC0003714, succinic acid]",98.68%
4,"COC(=O)[C@@]12OC[C@]34[C@H]([C@@H](O)[C@@H]1O)[C@@]1(C)CC(=O)C(O)=C(C)[C@@H]1C[C@H]3OC(=O)[C@H](OC(=O)/C=C(\C)C(C)C)[C@@H]24 [ONC0001105, bruceantin]",72.53%
5,"OCC(O)COc1ccc(Cl)cc1 (stereo not drawn) [ONC0002159, chlorphenesin]",67.41%
6,"O=C(O)Cc1ccc(OCCNC[C@H](O)c2ccccc2)cc1 [ONC0001068, zd2079]",36.58%
7,"Oc1cc2c(cc1O)C(Cc1cccc3ccccc13)NCC2 (stereo not drawn) [ONC0001928, ys49]",88.3%
8,"C=C(Nc1ccc(OCC)cc1)Nc1ccc(OCC)cc1 [ONC0005342, phenacaine]",118.6%
9,"O=C1O[C@@H](CO)[C@H](O)[C@@H](O)[C@@H]1O [ONC0003123, gluconolactone]",67.77%
10,"FC(F)(F)Oc1ccc2[nH]c(-c3ccc(OCCOCCOc4ccc(-c5nc6cc(OC(F)(F)F)ccc6[nH]5)nc4)cn3)nc2c1 [ONC0000980, ai1049]",83.7%
11,C=C(c1ccccc1OCc1cccc(Cl)c1)n1ccnc1 [Cloconazole HCl],3.259%
12,"O=C(O)/C=C/c1c[nH]cn1 [ONC0003737, cisurocanicacid]",146.4%
13,"O[C@H](CNC[C@@H](O)[C@H]1CCc2cc(F)ccc2O1)[C@@H]1CCc2cc(F)ccc2O1 [ONC0004039, nebivolol hydrochloride]",98.08%
14,"NS(=O)(=O)Nc1ncnc(OCCOc2ncc(Br)cn2)c1-c1ccc(Br)cc1 [ONC0002096, aprocitentan]",65.83%
15,"Cc1[nH]c2ccccc2c1C[C@@H](NC(=O)[C@@H](N)Cc1cnc[nH]1)C(=O)N[C@@H](C)C(=O)N[C@@H](Cc1c[nH]c2ccccc12)C(=O)N[C@H](Cc1ccccc1)C(=O)N[C@@H](CCCCN)C(N)=O [ONC0005614, examorelin] (H-H[dTrp(2-Me)]AW[dF]K-NH2)",66.44%
16,"CCC(=O)NO [ONC0002308, zami633]",45.69%
17,"CC(C(=O)O)c1ccc2c(c1)Cc1ccccc1-2 (stereo not drawn) [ONC0003773, cicloprofen]",135.8%
18,"CN1CCCC1c1cccnc1 (stereo not drawn) [ONC0005499, nicotine bitartrate]",91%
19,"Cc1cc(C)c(NC(=O)N(Cc2ccc3c(c2)Cc2ccccc2-3)C2CCCCCC2)c(C)c1 [ONC0000194, ym750]",45.17%
20,"c1cnc2cc3c(cc2n1)C1CNCC3C1 [ONC0004813, varenicline tartrate]",83.4%
21,"C[C@]12C=CC(=O)C=C1CCC1C2[C@@H](O)C[C@@]2(C)C1CC[C@]2(O)C(=O)COP(=O)(O)O (stereo partly drawn) [ONC0004116, prednisolone sodium phosphate]",116.3%
22,"c1ccc(NCc2ccc(CNc3ccccn3)cc2)nc1 [ONC0004550, wz 811]",63.57%
23,"CCCN1C[C@@H](NS(=O)(=O)N(CC)CC)C[C@@H]2Cc3c(O)cccc3C[C@H]21 [ONC0000942, quinagolide hydrochloride]",65.37%
24,"CC(CNC1CCCCC1)OC(=O)c1ccccc1 (stereo not drawn) [ONC0002941, hexylcaine]",55.94%
25,"CCC(=O)O[C@@H]1CC(=O)O[C@H](C)C/C=C/C=C/[C@H](OC(C)=O)[C@H](C)C[C@H](CC=O)[C@H](O[C@@H]2O[C@H](C)[C@@H](O[C@H]3C[C@@](C)(OC(C)=O)[C@@H](OC(=O)CC)[C@H](C)O3)[C@H](N(C)C)[C@H]2O)[C@H]1OC [ONC0000277, midecamycin acetate]",81.75%
26,"CC1=C(C(=O)O)N2C(=O)[C@@H](NC(=O)[C@H](N)C3=CCC=CC3)C2SC1 (stereo partly drawn) [ONC0000708, cephradine]",86.49%
27,"C[N+]1(C)C2CCC1CC(OC(=O)C(CO)c1ccccc1)C2 (stereo not drawn) [ONC0003986, methylatropine nitrate]",73.02%
28,"CC(C)=CCC[C@](C)(O[C@@H]1O[C@H](CO)[C@@H](O)[C@H](O)[C@H]1O)[C@H]1CC[C@]2(C)[C@@H]1[C@H](O)C[C@@H]1[C@@]3(C)CC[C@H](O)C(C)(C)[C@@H]3CC[C@]12C [ONC0002211, ginsenoside ck]",95.28%
29,"C[N+]1(C)CCC(OC(=O)C(c2ccccc2)c2ccccc2)CC1 [ONC0003592, 4damp]",92.53%
30,"NC(=O)c1nc(F)c[nH]c1=O [ONC0003386, favipiravir]",85.13%
